ClpP mod: qHTS Assay for Activators of ClpP | 1.9% of 340,000 active | Potency, µM (top dose mostly 57.5 µM), for inactives: top-dose activity change, negative = active | ATP-dependent Clp protease proteolytic subunit (Bacillus subtilis (strain 168)), P80244 | purified B. subtilis ClpP, FRET peptide cleavage, 20 min; active = well fitted falling curve with a large enough effect; inconclusive = small, poorly fitted or top-dose-only effect; inactive = no such curve, though single readings can be large or run the other way; note: potency is the fitted concentration of half-maximal effect; the source files actives as falling curves though it sought activators and does not explain the sign; nearly all actives have a fitted effect of over 65% in size
Target sequence (P80244 whole entry, looked up): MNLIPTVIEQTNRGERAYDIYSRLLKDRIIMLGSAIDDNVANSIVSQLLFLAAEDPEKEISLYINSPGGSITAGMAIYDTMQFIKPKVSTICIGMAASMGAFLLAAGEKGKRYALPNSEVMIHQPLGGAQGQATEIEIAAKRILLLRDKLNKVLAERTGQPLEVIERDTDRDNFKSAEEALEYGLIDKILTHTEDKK
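Purified B. subtilis ClpP, 10 microg/mL final in Tris/HCl pH8 with KCl, BSA, glycerol and Tween-20, cleaved an Abz/nitrotyrosine-quenched decapeptide. Fluorescence (ex 320, em 430) was read at 0 and 20 min at room temperature. Delta was normalized to 5.8 microM ADEP and DMSO/no-enzyme controls.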
IL1B secr inh: inhibitors of inflammasome signaling (IL-1 beta secretion) | THP-1 LPS/ATP IL-1B secretion, AlphaLISA, 16 h; hits give low values | activity change, % at 57.5 µM | 4.7% of 360,000 active | AID 743279; in the data active = activity change below about -50%; inconclusive = mostly about -30% to -49%; note: % is set by controls: 0 for no effect and ±100 for the full control effect
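Secreted IL-1B measured by AlphaLISA bead assay after 16 h compound exposure of THP-1 cells; compounds (final up to 57.5 uM) added 1 h before LPS (250 ng/mL) and ATP (1.25 mM) stimulation; lower signal means less secretion.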
D3 antag: D3 dopamine receptor (human) antagonism; max response, negative = inhibition, %; P35462; D3R cells, DiscoveRx beta-arrestin luminescence, antagonist mode; hits give low values; AID 652054; 2.5% of 360,000 active; in the data active = max response below about -50%; inconclusive = no clear call, values can overlap the other calls; note: % is set by controls: 0 for no effect and ±100 for the full control effect
Target sequence (P35462 whole entry, looked up): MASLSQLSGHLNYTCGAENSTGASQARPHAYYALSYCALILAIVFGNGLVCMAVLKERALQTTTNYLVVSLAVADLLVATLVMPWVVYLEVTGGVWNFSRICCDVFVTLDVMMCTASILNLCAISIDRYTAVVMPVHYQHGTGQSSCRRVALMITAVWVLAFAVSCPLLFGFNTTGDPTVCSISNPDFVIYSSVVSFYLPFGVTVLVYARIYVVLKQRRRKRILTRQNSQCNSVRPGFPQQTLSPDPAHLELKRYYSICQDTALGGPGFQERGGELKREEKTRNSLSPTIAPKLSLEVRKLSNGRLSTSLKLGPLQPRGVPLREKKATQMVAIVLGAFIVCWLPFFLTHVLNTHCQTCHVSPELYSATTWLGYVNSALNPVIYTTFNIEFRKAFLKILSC
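Cells plated overnight at 1500 cells/well, then exposed to library compounds with dopamine controls for 90 minutes at 37 degrees C. DiscoveRx reagent added for 30–60 minutes at room temperature; luminescence read, quantitative HTS format.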
DRD3 agonist: D3 dopamine receptor (human) agonism; AID 652048; max activation, %; D3R DiscoveRx beta-arrestin cells, luminescence, 90 min; 0.58% of 410,000 active; in the data active = max activation above about 30%; note: 0% is about no effect
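Agonist mode: compounds and dopamine controls were applied to plated cells for 90 min at 37 degrees C after an overnight attachment at 1500 cells/well. Luminescent read-out followed 30 - 60 minutes at room temperature with DiscoveRx detection reagent.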
TDP1 cell noCPT: qHTS for Inhibitors of human tyrosyl-DNA phosphodiesterase 1 (TDP1): qHTS in cells in absence of CPT. DT40 Tdp1-/- hTDP1 cells, no CPT, ATP luminescence, 48 h. Potency, µM (series often up to 46.2 µM), inactives show at the highest dose activity change, negative = growth inhibition, usual class: inhibitors. 15% of 420,000 active. AID 686978, 2013; note: potency is the fitted concentration of half-maximal effect; % is set by controls: 0 for no effect and ±100 for the full control effect; nearly all actives have a fitted effect of over 55% in size
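Cells were dispensed at 400 per well, compounds added by pin tool, plates incubated ≥48 hr at 37 °C, then CellTiter-Glo added for 30 min at room temperature before luminescence reading. Line: DT40 Tdp1-/- complemented with hTDP1; camptothecin omitted.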
DT40 TDP1 CPT: growth inhibition of DT40 Tdp1-/-;hTDP1 cells with camptothecin (screen for TDP1 inhibitors). Potency, µM (series often up to 46.2 µM), for inactives: at the highest dose activity change, negative = growth inhibition, usual class: inhibitors. 12% of 420,000 active. AID 686979. chicken DT40 Tdp1-/-;hTDP1 cells + 20 nM CPT, ATP luminescence, 48 h; note: potency is the fitted concentration of half-maximal effect; % is set by controls: 0 for no effect and ±100 for the full control effect; nearly all actives have a fitted effect of over 55% in size
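Chicken DT40 Tdp1-/- cells complemented with human TDP1, 400 cells/well, exposed to compounds plus 20 nM camptothecin for at least 48 h at 37 C; viability read as ATP content by CellTiter-Glo luminescence.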
* hit, by the source's call; ? = inconclusive; / = no result shown. This is a sample that favours compounds with a hit; in the whole collection about 21% have one here. Unless noted, calls come from the whole dose curve; as a rule, active = well fitted inhibition curve with a large enough effect; inconclusive = small, poorly fitted or top-dose-only effect; inactive = flat fitted curve, though single readings scatter.

SMILES | ClpP mod | IL1B secr inh | D3 antag | DRD3 agonist | TDP1 cell noCPT | DT40 TDP1 CPT
CC(=O)COc1c(-c2ccco2)oc2ccccc2c1=O | 3.5% | -20.6 | 20.4 | 2.8 | -9.5% | 0.4%
Oc1ccc(C(=S)N2CCN(c3cccc(Cl)c3)CC2)cc1 | -0.4% | -93.1* | -9.9 | -4.2 | ? | ?
CC(C)CNC(=O)c1ccc(-c2ccc(F)c(F)c2)c2ccoc12 | ? | -66.4* | -6.1 | 0.7 | 18.4µM* | ?
COC(=O)C1=C[C@@H](C(=O)OC)[C@@H]2C3=C(C(=O)[C@@]2(C)NC(=O)c2ccccc2)[C@H](C)C(C(=O)OC)=C(C(=O)OC)[C@@H]3C1 | -0.5% | 3.5 | 33.2 | 7.0 | -1.1% | 0.0%
Cc1cccc(NC(=O)CSc2nnc(-c3cc(C)n(-c4ccccc4)c3C)o2)c1C | -1.5% | -79.8* | -19.8 | -21.7 | ? | -8.4%
CC(C)(C)c1ccc(C(O)c2ncc(-c3ccc4ccccc4c3)[nH]2)cc1 (centres undefined) | 5.2% | -5.9 | ? | -4.8 | 18.4µM* | ?
Cc1cc(C)cc(NC(=O)C2CCCN(c3cnccn3)C2)c1 (centres undefined) | -13.0% | / | / | 6.0 | ? | ?
Cc1ccc(NC(=O)CSc2nc3ccc(NC(=O)COc4ccc(C)cc4)cc3s2)cc1 | -2.0% | / | / | 6.6 | 18.4µM* | 10.3µM*
O=C(c1ccc(F)cc1)N1CCN(Cc2ccccc2)CC1 | -0.3% | -21.6 | ? | -16.6 | 0.7% | -8.7%
NC(=O)c1ccsc1NC(=O)COC(=O)Cc1cccc2ccccc12 | -2.4% | 2.7 | -12.3 | 2.3 | 10.3µM* | 9.2µM*
CCCn1c(CNC(=O)c2ccccc2)nc2ccccc21 | -0.6% | 5.8 | -78.6* | -8.8 | -2.1% | -9.9%
O=C(COc1ccc(Br)cc1)Nc1ccc(C(=O)OC2CCCCC2)cc1 | -1.2% | / | / | -1.6 | ? | ?
CN(Cc1ccccc1)C(=O)COC(=O)CNS(=O)(=O)c1ccc2ccccc2c1 | -2.5% | -5.0 | 0.0 | -10.5 | -4.3% | 0.2%
COc1ccc(/C=C/C(=O)c2c(C)cc(C)[nH]c2=O)c2ccccc12 | / | -99.3* | -23.3 | -0.7 | ? | ?
N#Cc1ccccc1NC(=O)Cn1cnc2onc(-c3cccc(F)c3)c2c1=O | -1.4% | / | / | -10.4 | -11.3% | -1.5%
CCC(C)NC(=O)CSc1nc2c(sc3ccccc32)c(=O)n1Cc1ccccc1Cl (centres undefined) | -8.3% | / | / | 3.1 | 3.26µM* | ?
CCN1CCN(c2cc(=O)n(Cc3ccc(F)cc3)c(=O)[nH]2)CC1 | 0.9% | 15.9 | -11.6 | 2.6 | 1.7% | 0.6%
CC1CCCCC1NC(=O)c1ccc(S(=O)(=O)NCC2CCCO2)cc1 (centres undefined) | -1.2% | 4.2 | 7.3 | -0.9 | ? | -8.9%
CC(C)CC1C(=O)N(Cc2cn(CCC3OCCO3)nn2)CCS(=O)(=O)N1Cc1ccc(-c2ccc(Cl)c(Cl)c2)cc1 (centres undefined) | -1.4% | -26.4 | 17.7 | 0.5 | 5.17µM* | 8.2µM*
Cn1c(=O)c2c(ncn2CC(=O)N2CCN(c3ccccc3F)CC2)n(C)c1=O | 0.1% | 29.8 | 9.9 | -2.0 | 2.2% | -6.7%
CN(CCCNC(=O)c1ccc(CS(=O)c2ccc(Br)cc2)o1)Cc1ccccc1 (centres undefined) | 1.4% | -0.4 | 13.4 | -8.3 | 21.8% | -13.0%
CC1CN(C(=O)c2cc3c(=O)n4ccccc4nc3s2)CC(C)O1 (centres undefined) | 17.8µM* | 30.3 | -8.6 | 0.1 | -20.3% | 1.1%
O=[N+]([O-])c1cccc(S(=O)(=O)N2CCN(c3nc(-c4ccccc4)nc4ccccc34)CC2)c1 | 2.9% | / | / | / | -8.3% | -0.7%
Cc1ccc(OCC(=O)Nc2ccc3nc(SCC(=O)N(C)c4ccccc4)sc3c2)cc1 | -2.6% | / | / | 3.6 | 14.6µM* | ?
COc1ccccc1NC(=O)c1cc(S(=O)(=O)N2CCc3ccccc32)ccc1F | -7.3% | 19.1 | 13.1 | -1.6 | ? | 18.4µM*
SMILES | ClpP mod | IL1B secr inh | D3 antag | DRD3 agonist | TDP1 cell noCPT | DT40 TDP1 CPT
Cc1ccc(S(=O)(=O)NNc2c3ccccc3nc3ccc(Cl)cc23)cc1 | 4.4% | -22.7 | ? | -12.1 | 8.2µM* | 23.1µM*
CC(NC(=O)OC(C)(C)C)C(=O)NC(CCC(=O)OCc1ccccc1)C(N)=O (centres undefined) | / | -8.5 | -14.4 | -2.0 | 29.1µM* | -28.3%
Cc1ccsc1/C=N\NC(=O)c1n[nH]c2c1CCC2 | -2.5% | 8.5 | -3.7 | -8.8 | 3.26µM* | 3.26µM*
O=C(Nc1ccccc1)c1cc(C2CCCN(C(=O)CCc3ccccc3)C2)on1 (centres undefined) | 1.2% | 6.6 | ? | 1.4 | ? | 25.9µM*
O=C(NC1CCCC1)C(c1ccccc1)N(Cc1cccnc1)C(=O)Cc1cccs1 (centres undefined) | -0.5% | 7.3 | 8.9 | 2.7 | -2.6% | 3.5%
CCc1cccc(C)c1NC(=O)CSc1nnc(C)o1 | 2.8% | 21.3 | 13.0 | 9.3 | 0.0% | -8.3%
CCCc1nc2cc(C)c(Br)c(C)n2c1CC1CCCCC1 | -12.0% | ? | 6.1 | -2.4 | 2.91µM* | 4.11µM*
O=C1c2ccccc2C(=O)N1OCCCN1C(=O)c2ccccc2S1(=O)=O | 0.4% | 15.1 | -6.9 | 2.1 | -10.4% | -1.2%
O=C(COC(=O)c1ccc(N2CCOCC2)c([N+](=O)[O-])c1)Nc1ccc2c(c1)OCO2 | 1.4% | -0.5 | 5.0 | 1.7 | ? | -16.8%
CCOc1ccccc1NC(=O)COc1cccnc1[N+](=O)[O-] | / | 7.2 | 12.1 | 5.9 | ? | 19.1%
COc1ccc(S(=O)(=O)N2CCOCC2)cc1NC(=O)c1c(-c2ccccc2)noc1C | -2.8% | -18.7 | 4.0 | -3.8 | -21.7% | 2.9%
O=C1C=C(NCCc2cc(Br)c(O)c(Br)c2)C(=O)c2ncccc21 | -12.9% | -104.7* | ? | -23.6 | 2.06µM* | 1.16µM*
CCC(=O)c1ccc(OCCSc2ncccn2)cc1 | 0.0% | -5.7 | 6.9 | 5.2 | 18.4µM* | ?
CCCNC(=O)CCc1nnc2ccc(N3CCN(c4cccc(OC)c4)CC3)nn12 | -3.0% | / | / | 4.2 | ? | -12.5%
CCOc1ccc(NCc2nnc(SCC(=O)Nc3nc(-c4ccccc4)cs3)n2-c2ccccc2)cc1 | 0.7% | -14.1 | 0.9 | -4.4 | 23.1µM* | ?
